aSyn 5UTR act = Activators working through SNCA 5'UTR binding (MLPCN); 300,000 compounds, 7.1% hits; AID 1814; activity score, % (tested at 7.5 µM), hits read low; alpha-synuclein 5'UTR reporter, activators screen; in the data active = activity score below about -60%
* hit, by the source's call. A selection follows.

SMILES | aSyn 5UTR act
Cc1ccc(C(=O)CSc2nsc(C)c2C#N)cc1 | -149.0*
CCOC(=O)c1sc(NC(=O)Nc2ccccc2Cl)cc1C | -94.9*
Cc1ccc(NC(=O)CCCC2CCCCC2)c(O)c1 | -150.0*
Cc1ccc(C(=O)N/C(=C\c2ccc(-c3ccc(Br)cc3)o2)C(=O)NCCCN(C)C)cc1 | 100.0
CN(C)c1ccc(/C=C/C=C2/SC(=S)N(c3ccccc3)C2=O)cc1 | -76.0*
O=C(Cc1ccccc1)Nc1ccc(NC(=O)c2ccccc2)nc1 | -183.6*
Cc1ccnc(N(C(=O)c2cccs2)C(=O)c2cccs2)c1 | -156.7*
Cn1cc(C(=O)N2CCc3ccccc32)cn1 | -63.0*
CN(C)c1cccc(C(=O)NNC(=S)NC2CCCC2)c1 | -63.7*
O=C(/C=C/c1ccco1)NC(=S)Nc1nc(-c2ccc3ccccc3c2)cs1 | -94.0*
CCOC(=O)N/N=C/c1ccc(F)cc1F | -76.6*
CC1(C)Cc2c(sc3nc(-c4cccs4)n(N)c(=O)c23)CO1 | -115.9*
Cc1ccc2[nH]c(-c3cccc(F)c3)cc(=O)c2c1 | 81.0
COc1ccc2cc(/C=N/NC(=O)c3ccc(CN(c4cccc(Cl)c4Cl)S(C)(=O)=O)cc3)c(Cl)nc2c1 | 66.9
Cc1ccc(/C=C2/CCc3c([nH]c4ccccc34)C2=O)cc1 | -180.1*
CC(Sc1nnc(NC2CCCCC2)s1)C(=O)Nc1ccc2c(c1)C(=O)c1ccccc1C2=O (stereo not drawn) | -79.1*
Cc1cccc(NC(=O)Nc2ccc(F)cc2)n1 | -90.6*
Cc1c(-c2ccc(Br)cc2)nc2ccccn12 | -180.6*
CCCCC12CN3CCN(CC(C3)/C1=N\NC(=O)c1ccccc1N)C2 | -70.6*
O=C(CSc1nnc2ccccn12)c1ccc(Cl)cc1 | -67.4*
COc1nc(Nc2ccc(C(C)C)cc2)nc(OC)n1 | -111.3*
CCOC(=O)c1oc2cccc(O)c2c1C | -80.8*
S=C(NCc1ccccc1)NNc1nc2ccccc2[nH]1 | -73.8*
CSCc1ccc(C(=O)Nc2cccc(C)c2C)cc1 | -81.9*
CCCCc1c(C)c(C#N)c2nc3ccccc3n2c1Cl | 109.3
SMILES | aSyn 5UTR act
CC(C)Cc1cc(C(=O)Nc2ccc(Br)cc2)no1 | -137.1*
COc1ccc(OC)c(-c2cc(C(=O)Nc3c(C)nn(Cc4ccc(Cl)cc4)c3C)no2)c1 | 58.3
CCOc1cc(C2c3c(n[nH]c3C)C(=O)N2c2ccc(Br)cc2)ccc1O (stereo not drawn) | -61.8*
COc1ccc(C(=O)/C(=C/c2cccs2)c2nc3ccccc3o2)cc1 | -135.8*
Cn1cc(NC(=O)OCc2ccc(Cl)cc2)c(C(F)(F)F)n1 | -108.9*
O=C(NC(=S)Nc1ccc(CN2CCOCC2)cc1)c1ccco1 | -117.2*
CCOC(=O)c1cn2ccc(C)cc2n1 | -107.3*
O=C(COC(=O)c1ccccc1[N+](=O)[O-])c1ccc2c(c1)OCO2 | -187.3*
Cc1ccccc1CNC(=O)Nc1ccc(Cl)cc1 | -110.2*
Fc1ccccc1/C=N/n1cc(-c2ccccc2)[nH]c1=S | -84.9*
Cc1cc(O)ccc1Nc1nc(-c2cccnc2)cs1 | -281.0*
Cc1ccccc1-c1nnc(-c2cccs2)o1 | -115.9*
O=C(Nc1ccc(N2CCN(C(=O)c3cccs3)CC2)cc1)c1ccc([N+](=O)[O-])o1 | 105.9
CC(=O)Nc1ccccc1C(=O)C(=O)Nc1ccccc1 | -96.3*
Cc1ccsc1/C=N/NC(=O)C(=O)NCC(C)C | -76.5*
O=c1c(C=NCCCO)c(-c2ccccc2)[nH]n1-c1nc2ccccc2s1 | 59.9
CCc1nnc(NC(=O)c2ccc(S(=O)(=O)N(C)c3ccccc3)cc2)o1 | 55.9
NC(=O)C1CCN(Cc2ccc(OCc3ccccc3)cc2)CC1 | -95.0*
O=C(O)c1ccc(/C=C/C(=O)c2ccc3c(c2)OCCCO3)cc1 | -134.8*
COc1cc(/C=N/O)ccc1OCc1ccc(C(=O)O)cc1 | 115.9
O=C(Nc1nnc(CCN2CCOCC2)s1)c1ccccc1 | -66.8*
COc1cccc(N2CCN(C(=O)c3ccc(CS(=O)c4ccccc4C)o3)CC2)c1 (stereo not drawn) | 108.0
COc1ccc2c(c1)Cc1sc(NC(=O)c3cccs3)nc1-2 | -242.4*
COCC(=O)Nc1nc(-c2ccccc2)ns1 | -77.8*
N#Cc1c(/N=C/c2cc3ccccc3s2)sc2c1CCC2 | -150.1*
SMILES | aSyn 5UTR act
CN1N=C(C(=O)Nc2ccc3c(c2)CCC3)CCC1=O | -140.4*
COc1cnc(-c2ccccn2)nc1NC(C)C | 98.2
N#C/C(=N/Nc1ccc([N+](=O)[O-])cc1)C(=N)N1CCCCC1 | -85.6*
CC(C)(C)c1cc(NC(=O)c2cccc([N+](=O)[O-])c2)no1 | -111.1*
O=S(=O)(Cc1noc(-c2ccccc2Cl)n1)c1ccccn1 | -70.4*
COC(=O)CSc1nc2ccc(C)cc2cc1C#N | -72.5*
Cc1ccsc1C(=O)N/N=C/c1ccc2c(c1)OCO2 | -98.9*
COc1ccc(N2CCc3c(C)nc4c(OC)cccc4c32)cc1 | 89.1
COc1cnc(-c2ccccn2)nc1N(C)C | 98.7
CCc1cccc(NC(=O)COc2ccccc2)c1 | -92.1*
N#CC(=C1CCCC1)c1nc(-c2ccccc2)cs1 | -186.6*
Cc1ccc(-c2nn(-c3ccccc3)cc2/C=N/n2c(-c3ccncc3)n[nH]c2=S)cc1 | -85.9*
O=C(Nc1ccc(Br)cc1)c1ccco1 | -154.1*
O=C(c1ccc(OC(F)(F)F)cc1)c1ncc[nH]1 | -83.3*
CCc1nnc(NC(=O)CSc2nc3c(cc2C#N)CCC3)s1 | -159.4*
CC(C)C(=O)Nc1cccc(C(=O)Nc2nnc(C(C)C)s2)c1 | -119.8*
Cc1cc2c(C)nc(N/N=C/c3ccc(F)cc3)nc2o1 | -72.4*
COc1ccc(N(/N=C2\Sc3ccccc3C2=O)C(C)=O)cc1 | -142.7*
Cc1ccc(-n2nc3ccc(NC(=O)/C=C/c4ccco4)cc3n2)cc1 | -201.8*
CC(C)N1CC(O)=C(c2nc3ccccc3c(=O)[nH]2)C1=N | -75.0*
Cn1c(N)c(C(=O)Nc2ccc3ccccc3c2)sc1=S | -186.2*
CCC(=O)Nc1ccc2oc(-c3ccccc3Br)nc2c1 | -185.8*
Cn1cc(C(=O)C(=O)NC2CCCCC2)c2ccccc21 | -67.9*
CN(C)CCCNc1cc(C(C)(C)C)nc2c(-c3ccc(Cl)cc3)cnn12 | 108.0
CCN(C(=O)c1cc2ccccc2oc1=O)c1ccccc1 | -123.8*
SMILES | aSyn 5UTR act
OC1CCN(Cc2ccc(OCc3ccccc3)cc2)CC1 | -69.7*
CCOC(=O)NC1(Nc2ccc(C)cc2)Oc2ccccc2O1 | -100.0*
COc1ccccc1NC(=S)N/N=C/c1ccc(O)cc1 | -156.8*
CN(C)c1ccc(C(=O)/C=C/c2cccnc2)cc1 | -167.3*
CCOC(=O)Cc1cc(=O)[nH]c(Nc2nc3ccccc3o2)n1 | -83.4*
COc1ccccc1-c1nnc(SCC(=O)Nc2ccc(Cl)cc2Cl)o1 | -83.1*
CN(/N=C/c1ccc2c(c1)OCO2)c1ccccc1 | -168.7*
Cc1nnc(SCc2cccc3ccccc23)s1 | -89.8*
COc1ccc(NC(=O)c2ccc(-c3ccccc3Cl)o2)cc1 | -156.2*
